Reference: PubChem BioAssay (NCI)
Compounds without any hit were thinned out: in the full panel of roughly 79,000, 15% have a hit. Values without a mark were called inactive. Activity calls are given as the source filed them. Cut-off read from the data, not from the text of the source: active = growth inhibition above about 70%; inactive = the rest.

What was measured:
[1] = NCI Yeast Anticancer Drug Screen. Data for the rad50 strain (AID 155);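 note: 0% = growth of vehicle-only cultures of the same strain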; details: S. cerevisiae rad50 strain growth inhibition, hits give high values
Procedure, shortened: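 Inhibition values express reduced yeast growth in compound-treated cultures relative to vehicle-treated controls.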

[2] = NCI Yeast Anticancer Drug Screen. Data for the mec2-1 strain (AID 157); details: S. cerevisiae mec2-1 strain, hits give high values
Procedure, shortened: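 Using mec2-1 yeast: add compound, measure growth, express inhibition versus vehicle-treated cultures.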

[3] = NCI Yeast Anticancer Drug Screen. Data for the sgs1 mgt1 strain (AID 161);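 note: 0% = growth of cultures given vehicle only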; details: S. cerevisiae sgs1 mgt1 strain, hits give high values
Procedure, shortened: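 Percent growth inhibition was derived by comparing compound-exposed mutant yeast with vehicle-exposed cultures. The strain carries alterations in DNA damage repair.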

[4] = NCI Yeast Anticancer Drug Screen. Data for the cln2 rad14 strain (AID 165);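 note: 0% = growth equal to vehicle treated cultures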; details: S. cerevisiae cln2 rad14 strain, hits give high values
Procedure, shortened: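 Yeast strain cln2 rad14, bearing defects in cell cycle control and DNA repair, serves as the test system; values reflect growth inhibition compared with vehicle.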

[5] = NCI Yeast Anticancer Drug Screen. Data for the bub3 strain (AID 167); details: S. cerevisiae bub3 mutant strain, hits give high values
Procedure, shortened: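 Steps: expose the mutant yeast strain to compound; grow alongside vehicle-treated cultures; measure growth; express inhibition against the vehicle cultures.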

[6] = NCI Yeast Anticancer Drug Screen. Data for the mlh1 rad18 strain (AID 175); details: S. cerevisiae mlh1 rad18 strain growth inhibition, hits give high values
Procedure, shortened: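 Steps: expose repair-defective yeast to compound; measure growth; express inhibition against vehicle-treated controls.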

[7] = at 5.0 µM (retest, dose inferred, filed as 0.5)
[8] = at 50.0 µM (retest, dose inferred, filed as 5.0)

| SMILES | growth inhibition [1, 7] | growth inhibition [1, 8] | growth inhibition ([1]; at 50.0 µM) | growth inhibition [2, 7] | growth inhibition [2, 8] | growth inhibition ([2]; at 50.0 µM) | growth inhibition [3, 7] | growth inhibition [3, 8] | growth inhibition ([3]; at 50.0 µM) | growth inhibition [4, 7] | growth inhibition [4, 8] | growth inhibition ([4]; at 50.0 µM) | growth inhibition [5, 7] | growth inhibition [5, 8] | growth inhibition ([5]; at 50.0 µM) | growth inhibition [6, 7] | growth inhibition [6, 8] | growth inhibition ([6]; at 50.0 µM) |
| --- | --- | --- | --- | --- | --- | --- | --- | --- | --- | --- | --- | --- | --- | --- | --- | --- | --- | --- |
| Cn1c(=O)c2[nH]cnc2n(C)c1=O.[CH2-]C(Cc1cccc2cc(C(=O)O)c(=O)oc12)OC.[Hg+2].[OH-] (configuration not stated) | 1% | 6% | 46% | -3% | 14% | 96.7% (active) | -6% | 21% | 93.5% (active) | 25% | -29% | 93.2% (active) | -20% | -16% | 96.8% (active) | -7% | 17% | 98.3% (active) |
| CCC1CC2C3Cc4ccc(OC)c(O)c4C2(CCN3C)CC1=O (configuration not stated) | 6% | 3% | -6.45% | -12% | -2% | -6% | 19% | 9% | -8% | 14% | 11% | -5.3% | 24% | 19% | -1.25% | 9% | 9% | -7.5% |
| N#CC(C#N)=Cc1ccc([N+](=O)[O-])s1 | -83% | 98% (active) | 99.6% (active) | -45% | 99% (active) | 99.6% (active) | -42% | 98% (active) | 99.2% (active) | -53% | 98% (active) | 98.5% (active) | -66% | 98% (active) | 99.3% (active) | -83% | 97% (active) | 99.2% (active) |
| Cc1cc[n+](C2=C(Nc3cc(C)cc(C)c3)C(=O)c3ccccc3C2=O)cc1 | -3% | 9% | 24.9% | -2% | 11% | 28.5% | -1% | 16% | 9.5% | -9% | 1% | 6.75% | 1% | 45% | 16% | -3% | 15% | 51.8% |
| Cc1cc(C)c(O)c(C)c1.[Hg] | 99% (active) | 98% (active) | 99.5% (active) | 99% (active) | 99% (active) | 99.5% (active) | 99% (active) | 99% (active) | 99.5% (active) | 99% (active) | 99% (active) | 99.4% (active) | 98% (active) | 99% (active) | 99.3% (active) | 98% (active) | 98% (active) | 99.5% (active) |
| ClCCN(CCCl)CCN1c2ccccc2Sc2ccc(Cl)cc21 | 0% | 69% | 99% (active) | 1% | 75% (active) | 96.2% (active) | 0% | 97% (active) | 99.5% (active) | -1% | 49% | 98.5% (active) | -2% | 80% (active) | 97.1% (active) | 3% | 95% (active) | 98.9% (active) |
| CN(C)c1ccc(N=Cc2c([O-])ccc3ccccc23)cc1.[C-]#[O+].[C-]#[O+].[Ir] | 1% | 1% | 83.4% (active) | 15% | 15% | 60.4% | -17% | -17% | 78.3% (active) | 3% | 3% | 77.1% (active) | 2% | 2% | 82.5% (active) | 9% | 9% | 71.1% (active) |
| CC(C)=CC1CC(C)C2(CCC3(C)CC4C(C(=O)CC4(C)O)/C(C=O)=C\CC32)O1 (configuration not stated) | 99% (active) | 100% (active) | 94.5% (active) | 99% (active) | 100% (active) | 94.6% (active) | 99% (active) | 99% (active) | 95% (active) | 99% (active) | 99% (active) | 93.6% (active) | 99% (active) | 100% (active) | 94.5% (active) | 99% (active) | 100% (active) | 93.7% (active) |
| CN1c2cccc[c]2[Sn]([CH3])([CH3])[c]2ccccc21 | 98% (active) | 99% (active) | 99.4% (active) | 99% (active) | 99% (active) | 99.2% (active) | 97% (active) | 99% (active) | 99.5% (active) | 77% (active) | 100% (active) | 94% (active) | 7% | 99% (active) | 99.2% (active) | 98% (active) | 99% (active) | 99.3% (active) |
| COc1c(Br)cc(/C=C(/C)[N+](=O)[O-])cc1Br | 23% | 66% | 91.3% (active) | 12% | 57% | 92.5% (active) | 43% | 74% (active) | 31.8% | 29% | 61% | 71.2% (active) | 46% | 79% (active) | 91.8% (active) | 13% | 59% | 82.3% (active) |
| N.N.N.N.N.N#N.[Cl-].[Os+7] | 18% | 78% (active) | 55.5% | 17% | 87% (active) | 59.4% | 33% | 90% (active) | 60.9% | 14% | 45% | 57.4% | 30% | 91% (active) | 59.1% | 31% | 89% (active) | 74% (active) |
| COc1cc2c3c(c1)-c1c(ccc(OC)c1OC)CC3N(CCCl)CC2 (configuration not stated) | 15% | 92% (active) | 87% (active) | 11% | 69% | 38.9% | 7% | 71% (active) | 77.2% (active) | 7% | 77% (active) | 31.8% | 13% | 75% (active) | 28.9% | 12% | 78% (active) | 86.7% (active) |
| O=P1(Oc2ccccc2)C(c2ccccc2)C(c2ccccc2)=NN1c1ccccc1 (configuration not stated) | 29% | 29% | 90.7% (active) | 12% | 12% | 91% (active) | 23% | 23% | 89.2% (active) | 23% | 23% | 90.8% (active) | 5% | 5% | 90.1% (active) | 11% | 11% | 89.6% (active) |
| c1cc[c]([Pb]([c]2ccccc2)[c]2ccccc2)cc1.c1cc[c]([Pb]([c]2ccccc2)[c]2ccccc2)cc1 | 99% (active) | 98% (active) | 99% (active) | 100% (active) | 99% (active) | 99.5% (active) | 100% (active) | 99% (active) | 99.5% (active) | 99% (active) | 98% (active) | 99% (active) | 99% (active) | 97% (active) | 99.4% (active) | 100% (active) | 99% (active) | 99.2% (active) |
| CCCCC1C(=O)NC(=S)N(c2ccccc2)C1=O (configuration not stated) | -4% | -1% | -1.75% | -3% | 11% | -1.25% | 3% | 17% | 7.5% | -2% | -7% | 34.2% | 0% | 4% | 11.1% | -9% | 1% | 13.8% |
| CO/C(N)=C(\C#N)N=Cc1cccnc1 | 25% | 26% | 29.6% | 25% | 30% | 80.2% (active) | 20% | 32% | 36.7% | 26% | 25% | 15.4% | 29% | 47% | 48.2% | 29% | 25% | -25.4% |
| CCCCCCCC[N+](CCCC)(CCCC)CCCC (tested in a mixture with another compound) | 99% (active) | 99% (active) | 99.5% (active) | 99% (active) | 100% (active) | 99.7% (active) | 100% (active) | 100% (active) | 99.5% (active) | 97% (active) | 99% (active) | 99.5% (active) | 100% (active) | 99% (active) | 99.7% (active) | 99% (active) | 99% (active) | 99.3% (active) |
| CNCC(O)c1cn(C)c2ccccc12 (configuration not stated) | 4% | 0% | 45% | 4% | 3% | 20.6% | 3% | 5% | 25.1% | 6% | 2% | 22.1% | 4% | 0% | 48.9% | 0% | -2% | 40.9% |
| CCC(=O)O[C@H]1CC[C@H]2[C@@H]3CCC4=C/C(=N/OC(=O)c5cccc6c(=O)c7ccccc7[nH]c56)CC[C@]4(C)[C@H]3CC[C@]12C | 29% | 83% (active) | 53.8% | 26% | 31% | 77.4% (active) | -26% | 52% | 79.3% (active) | -14% | 43% | 47.1% | 10% | 66% | 74.4% (active) | 29% | 40% | 17.6% |
